Test results from PubChem BioAssay (NCATS).
Records with an inconclusive call do not appear. Calls of active or inactive are those of the source. Calls come from the whole dose curve; as a rule, active = well fitted curve in the direction sought with a large enough effect; inconclusive = small, poorly fitted or top-dose-only effect, or another doubt; inactive = no such curve, though single readings can be large; an effect the other way counts as inactive or inconclusive.

Molecular target: ATP-dependent 6-phosphofructokinase (Trypanosoma brucei brucei) (UniProt O15648)
Assay: qHTS Validation Assay to Find Inhibitors of T. brucei phosphofructokinase (AID 485368);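 for activity change, negative = inhibition: 0% = full PFK enzyme control and -100% = wells without enzyme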
Conditions: T. brucei PFK enzyme assay, qHTS 7-point titration; series mostly up to 57.5 µM; activity change, negative = inhibition: at the top concentration
Summary of the method: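 Activity was read as ADP production by luminescence (ADP-Glo) after 45 min at room temperature. The enzyme was 1.25nM PFK in 0.1M TEA pH 8.0 with 0.5 mM F6P, 0.1mM ATP and 5 mM MgCl2. Compounds were titrated up to 57 uM and % activity normalized to no-enzyme and full-enzyme controls.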

ATP-dependent 6-phosphofructokinase (Trypanosoma brucei brucei), sequence (O15648 whole entry, looked up): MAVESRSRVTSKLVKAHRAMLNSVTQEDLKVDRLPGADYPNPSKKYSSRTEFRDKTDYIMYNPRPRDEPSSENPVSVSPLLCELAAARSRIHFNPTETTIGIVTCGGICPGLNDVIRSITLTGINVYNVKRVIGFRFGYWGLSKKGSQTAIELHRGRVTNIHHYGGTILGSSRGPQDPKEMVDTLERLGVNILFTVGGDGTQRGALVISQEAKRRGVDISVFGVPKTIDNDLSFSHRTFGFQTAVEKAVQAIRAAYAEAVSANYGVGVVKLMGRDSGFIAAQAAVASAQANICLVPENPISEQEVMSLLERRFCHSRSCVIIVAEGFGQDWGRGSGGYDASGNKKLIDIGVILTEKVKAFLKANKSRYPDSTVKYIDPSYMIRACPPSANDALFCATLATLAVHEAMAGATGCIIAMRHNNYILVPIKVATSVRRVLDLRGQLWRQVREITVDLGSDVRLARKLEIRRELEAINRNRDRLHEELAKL

| Compound | activity change, negative = inhibition | outcome |
| --- | --- | --- |
| Cc1ccc(/C(=C\CN2CCCC2)c2ccccn2)cc1 | 7.23% (inactive) | – |
| Cc1nc2ccccn2c(=O)c1CCN1CCC(C(=O)c2ccc(F)cc2)CC1 | – | inactive |
| NC1=NCC2c3ccccc3Cc3ccccc3N12 (stereo not given) | – | inactive |
| COc1ccc([C@@H]2Sc3ccccc3N(CCN(C)C)C(=O)[C@@H]2OC(C)=O)cc1 | 16.5% (inactive) | – |
| CC(C)(C)c1ccc(C(=O)CCCN2CCC(OC(c3ccccc3)c3ccccc3)CC2)cc1 | – | inactive |
| CN1C(=O)CC[C@H]1c1cccnc1 | – | inactive |
| CN(C(=O)CCCOc1ccc2[nH]c(=O)ccc2c1)C1CCCCC1 | – | inactive |
| COc1ccc2c(c1OC)C(=O)O[C@@H]2[C@H]1c2c(cc3c(c2OC)OCO3)CCN1C | – | inactive |
| CCCCCCCC/C=C\CCCCCCCC(=O)NCc1ccc(O)c(OC)c1 | – | inactive |
| COC(=O)C1=C(C)NC(C)=C(C(=O)OC(C)(C)CN(C)CCC(c2ccccc2)c2ccccc2)C1c1cccc([N+](=O)[O-])c1 (stereo not given) | – | inactive |
| C[N+](C)(C)CCCCCCCCCC[N+](C)(C)C | – | inactive |
| CNCCCN1c2ccccc2CCc2ccccc21 | – | inactive |

Tested on: not listed separately
Assay: Quantitative high throughput screen for delayed death inhibitors of the malarial parasite plastid, 96 hour incubation (AID 488745); note: nearly all actives have a fitted effect of over 70% in size; note: potency is the fitted concentration of half-maximal effect;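 for activity change, negative = inhibition: luciferase-expressing P. falciparum in erythrocytes at 2% hematocrit and 0.1% parasitemia; % is set by controls: 0 for no effect and ±100 for the full control effect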
Conditions: Plasmodium falciparum growth; series mostly up to 28.7 µM; activity change, negative = inhibition: at the top concentration
Summary of the method: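 Infected erythrocytes were added to compound in Albumax-supplemented RPMI 1640 at 0.1% parasitemia and 2% hematocrit (final), incubated 96 h at 37 C under 5% CO2, then luciferase reagent was added and luminescence measured.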

| Compound | activity change, negative = inhibition | Potency |
| --- | --- | --- |
| CC(N=C(NC#N)Nc1ccncc1)C(C)(C)C (stereo not given) | -4.65% (inactive) | – |
| Cc1ccc(/C(=C\CN2CCCC2)c2ccccn2)cc1 | -29.2% (inactive) | – |
| Cc1nc2ccccn2c(=O)c1CCN1CCC(C(=O)c2ccc(F)cc2)CC1 | -24.3% (inactive) | – |
| COC(=O)[C@@H](N)Cc1ccc(O)c(O)c1 | -16.6% (inactive) | – |
| COc1ccc([C@@H]2Sc3ccccc3N(CCN(C)C)C(=O)[C@@H]2OC(C)=O)cc1 | -16.9% (inactive) | – |
| Cc1scc2c1N(C(=O)CN1CCN(C)CC1)c1ccccc1NC2=O | 27.5% (inactive) | – |
| C[C@]12CCC(=O)C=C1CC[C@@H]1[C@@H]2CC[C@@]2(C)[C@H]1CC[C@]2(O)C(=O)CO | -13.9% (inactive) | – |
| CCn1cc(C(=O)O)c(=O)c2cc3c(cc21)OCO3 | 13.7% (inactive) | – |
| COC(=O)C1=C(C)NC(C)=C(C(=O)OCCN(C)Cc2ccccc2)C1c1cccc([N+](=O)[O-])c1 (stereo not given) | – | 3290 nM (active) |
| Brc1c(NC2=NCCN2)ccc2nccnc12 | 4.72% (inactive) | – |
| C[N+](C)(C)CCCCCCCCCC[N+](C)(C)C | – | 329 nM (active) |
| CCOC(=O)c1cnc2c(cnn2CC)c1NN=C(C)C | 10.5% (inactive) | – |
| CSc1ccc(C(=O)c2[nH]c(=O)[nH]c2C)cc1 | -12% (inactive) | – |
